Assay outcomes from PubChem.
This is a sample that favours compounds with a hit; in the whole collection about 1.4% have one here.
AID504770: growth inhibition of E. coli YBA685, primary screen, V. cholerae RctB inhibitors; z-score (concentration not given with the values); AID 504770, 2011; 130,000 compounds, 0.27% hits; E. coli YBA685 rctB-dependent plasmid, OD600 growth, 3 h; hits give low values; in the data active = z-score below about -2, passing the limit was not always enough
MbtI inh: MbtI salicylate synthase inhibitors, primary screen, biochemical, fluorescence intensity. AID 493033, 2011. 100,000 compounds, 0.89% hits. purified MbtI enzyme, fluorescence intensity read-out. P9WFX0. inhibition, % (concentration not given with the values); in the data active = inhibition mostly above about 56%, no sharp cut-off; inactive = mostly below about 77%
Target sequence (P9WFX0 whole entry, looked up): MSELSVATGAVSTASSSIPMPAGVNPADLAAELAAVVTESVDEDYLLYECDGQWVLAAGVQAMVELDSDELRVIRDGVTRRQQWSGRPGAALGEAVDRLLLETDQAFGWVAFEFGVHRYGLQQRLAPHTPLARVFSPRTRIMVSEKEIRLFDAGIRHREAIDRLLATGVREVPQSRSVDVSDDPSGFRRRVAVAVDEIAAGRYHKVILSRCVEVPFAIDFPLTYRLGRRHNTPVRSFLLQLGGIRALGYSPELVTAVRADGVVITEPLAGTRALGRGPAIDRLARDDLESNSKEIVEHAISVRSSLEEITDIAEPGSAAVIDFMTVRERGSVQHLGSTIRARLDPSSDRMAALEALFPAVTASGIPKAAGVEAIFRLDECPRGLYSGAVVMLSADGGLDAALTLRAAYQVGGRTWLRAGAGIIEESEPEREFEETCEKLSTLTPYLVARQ
Polio RdRp inh: poliovirus RdRp elongation inhibitors, primary screen, biochemical, fluorescence polarization, total intensity. Genome polyprotein (Poliovirus type 1 (strain Mahoney)), P03300. poliovirus polymerase elongation; hits give low values. % elongation, % (compound at 16.7 µg/mL). 150,000 compounds, 0.66% hits. AID 588519, 2011; in the data active = % elongation below about 90%
Mtb MenB inh: M. tuberculosis MenB inhibitors, primary screen, biochemical, absorbance; AID 540299, 2011; 100,000 compounds, 0.43% hits; MenB enzyme assay, absorbance read-out; inhibition, % (concentration not given with the values); in the data active = inhibition above about 21%, passing the limit was not always enough
The depositor's hits bear a star; i = inactive; / = no result shown; ! = a repeat was not active.

SMILES	AID504770	MbtI inh	Polio RdRp inh	Mtb MenB inh
CCOC(=O)c1cccc(NC(=O)CC(c2ccc(F)cc2)N2Cc3ccccc3C2=O)c1 (centres undefined)	/	/	113	/
C=CCc1cccc(C=Nc2ccc(Br)cc2)c1O	-1.4	/	/	/
Cc1ccc(-n2nc(C)c3c(C)onc3c2=O)cc1	1.1	-15	104	-4
COC(=O)c1c(-c2cccs2)csc1NC(=O)COc1ccc(C)cc1	/	/	96	/
CCOc1ccc(C(=O)NC(C(=O)Nc2ccc(S(=O)(=O)N(C)C)cc2)C(C)C)cc1 (centres undefined)	-5*	4	102	-29
Cc1cc(C)cc(NC(=O)c2sc3nc(-c4cc5ccccc5oc4=O)[nH]c(=O)c3c2C)c1	/	/	105	/
O=C1C=CC(=O)C(Sc2nnnn2-c2ccccc2)=C1	-0.7	102*	99	-3
Cc1nc2ccccc2c2oc(C(=O)NCCN3CCCCCC3)cc12	-0.3	/	/	/
COc1cccc(Oc2ccc(C(F)(F)F)cc2Nc2nc3ccccc3o2)c1	0	-36	81*	-109
CSc1c[nH]n(-c2ccccc2)c(=O)c1=O	-0.4	78*	98	-4
N#CC1=C(SCc2ccccc2)SC(c2ccc(C(=O)O)cc2)NC1=O (centres undefined)	0.2	9	86*	25
CC1=C/C(=N/OC(=O)c2ccccc2)C=CC1=O	-1	0	102	-47
CN1/C(=C/c2cccc[n+]2C)C=Cc2ccccc21	-0.8	3	87*	-84
O=C(Nc1ccccc1)c1ccccc1OCC(=O)N1CCCC1	-3*	-8	105	-16
Nc1cc(=O)[nH]c(SCC(=O)Nc2ccccc2)n1	-0.8	0	100	-12
COc1cc(/C=N/NC(N)=O)cc2sc(=O)oc12	-0.2	81*	99	-14
CN(Cc1ccccc1)C(=O)c1cc(-c2cccc(O)c2)on1	0.2	/	/	/
COC(=O)/C=C/S(=O)(=O)c1ccc2ccccc2c1	-1.6	101*	99	-2
O=C(NCCCN1CCCC1)c1csc2c1CCCC2	-0.25	-4	104	-1
O=C(Cc1ccc(Cl)cc1)Nc1ccc2nn(-c3ccccc3)nc2c1	/	/	107	/
O=C(c1cccs1)N1CCN(C/C=C/c2ccccc2)CC1	-0.15	-7	101	43*
CSc1ccc(C2c3c(oc4cc(C)cc(C)c4c3=O)C(=O)N2Cc2ccco2)cc1 (centres undefined)	/	/	112	/
O=C(O)c1ccccc1-c1c2cc(Br)c(=O)cc-2oc2[c]([Hg])c(O)c(Br)cc12	0.05	104*	70	-2
Cc1onc(-c2ccccc2)c1C(=O)OCC(=O)c1ccc2[nH]c(=O)[nH]c2c1	-0.8	2	76*	-18
Oc1c(C(c2cccs2)N2CCCCC2)ccc2cccnc12 (centres undefined)	0.1	97*	135	-76
SMILES	AID504770	MbtI inh	Polio RdRp inh	Mtb MenB inh
Oc1cccc(C=Nc2ccccc2N2CCOCC2)c1	0.05	-2	109	-33
CCOC(=O)N1CCN(S(=O)(=O)c2ccccc2)CC1	0.25	/	/	/
CC(C)Cn1cc(NC(=O)NCc2ccc(Cl)cc2)c2ccccc2c1=O	/	/	106	/
CCn1cc2c(n1)-c1c(oc(C(=O)Nc3ccc(Br)cc3F)c1C)CC2	/	/	53*	/
CC(=O)NCCCc1[nH]n(-c2ccccc2)c(=O)c1NC(=O)c1ccccc1	-0.1	21	87*	10
Cc1ccc(CCNC(=O)c2ccc(CS(=O)(=O)Cc3ccccc3F)o2)cc1	/	/	104	/
O=c1[nH]cc(NCCO)c(=O)[nH]1	0.65	-6	/	/
O=C(Cn1cc(SCc2ccc(C(F)(F)F)cc2)c2ccccc21)N1CCCCC1	/	/	44*	/
O=C(Oc1ccc(F)cc1)c1nsc(Cl)c1Cl	0.8	/	88*	-39
CC(C)(C)c1ccc(C(=O)Nc2ccc(-c3nc4ccccc4o3)c(O)c2)cc1	/	/	-10*	/
COc1cccc(C(=O)Oc2ccc3c(c2)NC(C)(C)C=C3C)c1	1.1	0	104	/
CC1CCN(S(=O)(=O)c2cc(C(=O)Nc3ccc(Br)cc3F)n(C)c2)CC1	/	/	102	/
CSc1nn(C)c2cnn(C)c(=O)c12	-0.8	71	55*	-2
Nn1c(Cc2cccc3ccccc23)nnc1SC1CCOC1=O (centres undefined)	0.25	14	103	-29
Cc1cc(C)nc(NS(=O)(=O)c2ccc(-n3cccc3)cc2)n1	-0.4	/	106	-4
Cc1nc(C(F)(F)F)ccc1C(=O)NCC(O)c1ccccc1 (centres undefined)	-0.45	-15	88*	-2
CN(Cc1ccccc1)C(=O)COc1ccc(S(=O)(=O)N2CCCC2)cc1	0.2	-3	100	40*
O=C(Nc1ccccc1)Nc1ccc2snnc2c1	-2.6*	8	103	10
S=c1[nH]nc(CCCOc2ccc(Cl)cc2Cl)o1	-0.7	90*	87*	-39
CC(NC(CC(=O)c1ccc(F)cc1)C(=O)O)c1ccccc1 (centres undefined)	-0.5	/	105	83*
CN(C)[C@@H]1C(=O)C(C(N)=O)=C(O)[C@@]2(O)C(=O)C3=C(O)c4c(O)ccc(Cl)c4[C@@](C)(O)[C@H]3C[C@@H]12	-3.6*	i	100	0
CCOC(=O)C1CCN(c2c(C(=O)c3ccc(C)cc3)cnc3ccc(F)cc23)CC1	/	/	80*	/
O=C(c1cc(=O)[nH]c2ccccc12)N1CCCc2ccccc21	-0.5	-2	/	-5
O=C(CCC(=O)c1ccc(F)cc1)c1ccc(F)cc1	-0.25	-13	105	3
O=C(O)C1CSC2(CCN(Cc3ccccc3)CC2)N1 (centres undefined)	0	-3	99	38*
SMILES	AID504770	MbtI inh	Polio RdRp inh	Mtb MenB inh
CCn1c(C(=O)OC)cc2c1ccn2-c1ccc(F)cc1	0.1	90	103	32*
Cc1ccc(S(=O)(=O)N(CC(=O)O)C2CCCCCC2)cc1	-0.5	-8	96	-14
C=CCn1c(C)c(/C=C/C2=CCN(C)CC2)c2ccccc21	-0.5	79	78	-168
O=c1cc(-c2c(F)c(F)c(F)c(F)c2F)oc2c(F)c(F)c(F)c(F)c12	2.6	29	90*	-31
Cc1ccccc1NC(=O)NCCCN1CCCC1	0.45	-8	102	4
O=C1CSCC(=O)N1c1ccc2c(c1)OCO2	-0.3	/	/	/
N=c1n(CCN2CCCCC2)c2ccccc2n1CC(O)c1ccc2c(c1)OCO2 (centres undefined)	-0.6	-2	101	7
COc1ccc(NC(=O)c2cc(C)nc3c2c(C)nn3-c2cccc(Cl)c2C)c(OC)c1	/	/	102	/
O=C(NCCc1ccccc1)c1sc(=S)n2c1[nH]c(=O)c1ccccc12	0	67	95	-5
O=C(COC(=O)/C=C/c1ccccc1)Nc1c(F)cccc1F	0.3	0	104	/
Clc1ccc(CSc2ncccn2)cc1	-0.8	20	103	-1
COc1ccc(C)cc1NS(=O)(=O)c1ccc(-c2cnc(C3CC3)o2)cc1	/	/	105	/
COP1(=S)/C(=C2/N(C)c3ccccc3C2(C)C)C=NN1C (centres undefined)	0.65	100*	70*	-82
S=C1C=C(N2CCCCC2)CC(c2ccc(Cl)cc2)S1 (centres undefined)	0.55	9	102	-37
CC(CCc1ccccc1)NC(=O)C1CCN(S(=O)(=O)N2CCOCC2)CC1 (centres undefined)	-0.05	-10	103	1
CN(CCC#N)CC1Cc2ccccc2O1 (centres undefined)	1.3	-1	103	45*
